Screening results from PubChem.
A selection: hits, their analogues and other compounds. The true share with any hit is near 3.5%.
UHRF1 MBD2 ctr: human UHRF1 methylated DNA binding inhibitors; UHRF1 binding to methylated oligo, TR-FRET; inhibition, % at 4.4 µM; Q96T88; 0.75% of 370,000 active; in the data active = inhibition above about 21%;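 also: UHRF1 SRA domain binding a hemimethylated CpG hairpin DNA probe; 0% = median of test compound wells and 100% = reference inhibitor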
PG9 binder: PG9 antibody binding by small molecule; TR-FRET gp120-PG9 antibody binding; inhibition, % at 6.7 µM; 0.43% of 360,000 active; AID 624416; in the data active = inhibition above about 8.5%
rCAG RNA binder: binds r(CAG) RNA repeats; r(CAG) RNA repeat, TO-PRO-1 dye displacement fluorescence; inhibition, % at 3 µM; 1.3% of 370,000 active;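 active = inhibition above the plate cutoff, the mean of all test compounds on that plate plus 3 SD, cut at about 35% in these data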;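 also: 0% = DMSO alone and 100% = 100 µM mitoxantrone as full dye displacement; higher means more dye released from RNA so lower well fluorescence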
LEDGF integ inh: blocks HIV-1 LEDGF/p75-dependent DNA integration; AID 743269; 0.64% of 370,000 active; TR-FRET IN-LEDGF/p75 DNA integration, Eu/Cy5; inhibition, % at 3.7 µM;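 active = inhibition above the screen-wide mean plus 3 SD, cut at about 13% in these data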;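 also: signal is the Cy5 over europium emission ratio at 671 and 618 nm; 0% = plate median of compound wells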
DNMT1 block: DNMT1 (human) enzyme inhibition; P26358; inhibition (reported as % activation of signal), % at 10 µM; 0.83% of 360,000 active; DNMT1 molecular beacon, Hinp1I cleavage, fluorescence; in the data active = inhibition above about 50%
MBD2 inh: blocks human MBD2 binding to methylated DNA | TR-FRET, MBD2 binding to methylated oligonucleotide | inhibition, % at 4.4 µM | 0.31% of 370,000 active | AID 686964; in the data active = inhibition above about 13%
PG9 bind confirm: PG9 antibody binding, confirmed | shares compounds with PG9 binder | TR-FRET PG9 antibody binding, biochemical | inhibition, % at 6.7 µM | 90% of 1,500 active | AID 651571; in the data active = inhibition above about 9%
PGV04 counter: counter-screen for PG9 binders: binding control antibody PGV04; shares compounds with PG9 binder; TR-FRET PGV04 antibody-gp120 binding, biochemical; inhibition, % at 6.7 µM; 95% of 1,500 active; in the data active = inhibition above about 9.5%
PG9 bind DR: PG9 antibody binding, dose response; shares compounds with PG9 binder; TR-FRET PG9 antibody-gp120 binding inhibition; IC50, µM; 95 tested, under 10 active; AID 651848; in the data active = IC50 below about 10 µM
PGV04 DR counter: counter-screen for PG9 binders: binding to control antibody PGV04; shares compounds with PG9 binder; TR-FRET binding to control antibody PGV04; IC50, µM; 20% of 95 active; AID 651937
PG126 binding DR: PG126 binding, dose response counter-screen. shares compounds with PG9 binder. TR-FRET binding to antibody PG126, counterscreen. IC50, µM. 20% of 95 active
An asterisk follows results filed as active; i = inactive; nt = no result given. Rule as the data show it, unless noted: active = IC50 below about 9 µM; inactive = the rest.

SMILES	UHRF1 MBD2 ctr	PG9 binder	rCAG RNA binder	LEDGF integ inh	DNMT1 block	MBD2 inh	PG9 bind confirm	PGV04 counter	others
Cc1ccccc1C(=O)Nc1scc(-c2ccc(Br)cc2)c1C(=O)O	1	0	9	-3	7	-1	nt	nt
CCC(=O)c1cn(CC(=O)Nc2cccc(C)c2)c2ccccc12	-7	25*	3	1	0	-2	16*	23*
CSc1ccc(C#N)cc1NC(=O)c1ccc(Cl)cc1Cl	-1	11*	1	-1	0	2	19*	24*
Nn1c(=S)[nH]c2sc3c(c2c1=O)CCCC3	1	9.7*	2	3	1	9	10*	9.4*	PG9 bind DR=>67;PGV04 DR counter=>67;PG126 binding DR=>67
CC(C(=O)NCc1ccco1)n1nc(-c2ccccc2)c2cc(Cl)ccc21 (stereo unspecified)	-5	9.9*	1	0	12	4	14*	22*
C#CCN1CC(N(C)CCOC(=O)c2occ3ccccc23)CS1(=O)=O (stereo unspecified)	3	nt	-1	3	nt	2	nt	nt
COc1cc(NC(=O)C2CCCN(S(=O)(=O)c3ccc4[nH]c(=O)ccc4c3)C2)cc(OC)c1 (stereo unspecified)	2	-2	5	8	-1	-2	nt	nt
CC1(C)CC(=O)C=C(c2ccc(COC(=O)Cc3ccccc3)cc2)C1=O	1	1	2	0	-2	-3	nt	nt
O=C(NCc1ccco1)C1CCCN(S(=O)(=O)c2cccs2)C1 (stereo unspecified)	4	nt	4	4	nt	0	nt	nt
O=C(CSc1nnc(-c2ccc(Br)cc2)n1C1CCCCC1)N1CCCC1	3	9.3*	-4	2	-1	2	8.7*	10*
O=C(CSc1ncccc1-c1nc2ccccc2[nH]1)N1CCc2ccccc21	-1	14*	7	0	0	1	21*	33*
Cc1ccc(N=Cc2ccc(O)cc2O)cc1F	-2	17*	21	37*	-32	-9	11*	15*
COc1cc(C(C)=O)ccc1OCC(O)CN1CCN(c2ccc(F)cc2)CC1 (stereo unspecified)	1	1	-1	-4	3	5	nt	nt
CCOc1ccc(-n2c(SCC(=O)Nc3ccc4cn[nH]c4c3)nnc2-c2ccncc2)cc1	2	nt	3	2	nt	-4	nt	nt
CN(C)c1ccc(C=c2c3ccccc3n3c2c2ccccc2[n+]3C)cc1	2	-32	18	-12	29	1	nt	nt
CCc1cccc(NC(=O)Cn2c(=O)c3cccn3c3ccccc32)c1	-1	26*	6	-1	11	1	28*	36*
COc1ccc(S(=O)(=O)Nc2ccccc2)cc1	-2	-1	2	1	-5	-6	nt	nt
CC(=O)c1sc(NC(=O)COc2ccc(Br)cc2)nc1C	6	18*	4	1	-5	1	21*	60*
COc1ccc(-c2[nH][nH]c(=O)c2NC(=O)c2ccccn2)cc1	-10	-2	1	-6	-13	-6	nt	nt
NS(=O)(=O)c1ccc(CCNC(=O)c2ccc(-c3ccccc3)cc2)cc1	5	12*	5	6	43	7	21*	14*	PG9 bind DR=>67;PGV04 DR counter=>67;PG126 binding DR=>67
Cc1c(-c2ccccc2)nc2ccccc2c1C(=O)O	nt	nt	nt	nt	2	nt	nt	nt
CC1(C)Oc2ccc3ccc(=O)oc3c2C(N2CCCCC2)C1O (stereo unspecified)	0	11*	-4	-1	-1	0	7	9.2*
CSc1cccc(NC(=O)CCCn2c(=O)c3cccn3c3cccnc32)c1	3	12*	4	-2	-5	9	14*	20*
COc1cccc(NC(=O)c2ccc3c(c2)N(CC(=O)N2CCOCC2)C(=O)C(C)(C)O3)c1	2	1	1	2	1	-7	nt	nt
O=C(Nc1cccc(Cl)c1)Nc1cccc(Cl)c1	0	-2	9	-4	-4	-5	nt	nt
SMILES	UHRF1 MBD2 ctr	PG9 binder	rCAG RNA binder	LEDGF integ inh	DNMT1 block	MBD2 inh	PG9 bind confirm	PGV04 counter	others
COc1ccc(-c2cc(C(F)(F)F)nc(SCC(=O)NCc3cccs3)n2)cc1	-3	13*	0	1	20	0	8	9
Cc1ccc(C2C(C(=O)c3cc4ccccc4o3)=C(O)C(=O)N2CCN2CCOCC2)cc1 (stereo unspecified)	0	10*	14	0	-3	-6	27*	35*
Cc1nc(NC(=O)C2CC2)sc1C(=O)Nc1ccc(Br)cc1	-4	14*	5	2	-2	-3	14*	15*
CCN(CC(=O)Nc1ccccc1C(F)(F)F)C(=O)CCc1nc2sc3c(c2c(=O)[nH]1)CCCC3	7	5	8	4	22	1	nt	nt
COc1ccccc1CCn1cnc(-c2ccc(F)cc2F)c1CC(C)C	4	1	0	1	nt	2	nt	nt
CCOc1ccc(C(=O)Nc2nnc(S(=O)(=O)Nc3ccccc3C)s2)cc1	-2	-1	31	1	4	3	nt	nt
COC(=O)[C@]12C[C@H](CC(=O)N3CCN(C(=O)C4CC4)CC3)C(=O)N(Cc3cccc4ccccc34)C1=C[C@H](C(C)(C)C)O[C@@H]2C	0	nt	6	-3	nt	0	nt	nt
Cc1nn(-c2ccccc2)c2sc(C(=O)NNC(=O)COc3cccc4ccccc34)cc12	-3	10*	7	-4	20	-2	11*	20*
CC1(C)CC1C(=O)Nc1ccc([N+](=O)[O-])cc1Br (stereo unspecified)	-3	1	2	-2	0	-4	nt	nt
COC(=O)c1ccc(N2C(=O)CC(N3CCOCC3)C2=O)cc1 (stereo unspecified)	-2	13*	2	1	2	-3	7	9.3*
CCCOc1ccc(/C=C/C(=O)O)cc1OC	1	-1	0	-1	1	-1	nt	nt
O=C(O)C(Cc1ccccc1)N1C(=O)/C(=C/c2cccnc2)SC1=S (stereo unspecified)	4	0	16	-5	-2	-4	nt	nt
